Pf growth 96h: P. falciparum growth inhibition at 96 hours. P. falciparum luciferase reporter growth, 96 h. Potency, µM (top dose mostly 28.7 µM), for the others: at the top dose activity change, negative = inhibition, actives largely listed as inhibitors. hit rate 6.9% among 320,000; also: potency is read from the fitted curve at half-maximal effect
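Two parasite generations (96 h, 37 C, 5% CO2) of compound exposure in infected erythrocytes (0.05% parasitemia, 2% hematocrit). Luciferase-reporter P. falciparum; decreased luminescence indicates inhibited growth, aimed at apicoplast-acting delayed death.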
Pf growth 48h: P. falciparum growth inhibition at 48 hours (one generation); hit rate 5.9% among 310,000; AID 504832; P. falciparum luciferase growth in erythrocytes, 48 h; Potency, µM (highest dose often 28.7 µM), for the others: at the highest dose activity change, negative = inhibition, most hits filed as inhibitors; also: potency is read from the fitted curve at half-maximal effect
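Luminescence readout; reporter = integrated firefly luciferase in P. falciparum. RBC culture at 2% hematocrit, 0.1% parasitemia final, 37 C/5% CO2; decreased signal taken as growth inhibition.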
HCMV inh: inhibitors of human cytomegalovirus. HFF cells, HCMV-luciferase reporter, 72 h; active compounds read low. activity change, negative = inhibition, % at 57.5 µM. hit rate 4.5% among 410,000. AID 1259415; in the data active = activity change below about -60%; inconclusive = no clear call, values can overlap the other calls; inactive = above about -39%
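Luciferase read-out from HCMV-luciferase-infected HFFs (MOI 1 PFU/cell) 72 h post infection at 37C; compounds added after 16 h cell attachment; activity normalized between buffer-only basal and Salinomycin (10uM) inhibitor controls.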
Sm TGR inh: inhibitors of Schistosoma mansoni thioredoxin glutathione reductase | Q962Y6 | purified TGR, DTNB reduction, TNB absorbance 405 nm | Potency, µM (doses to about 114 µM), for inactives: top-dose activity change, negative = inhibition, usual class: inhibitors | hit rate 3% among 360,000 | AID 485364; also: potency is read from the fitted curve at half-maximal effect; nearly all actives have a fitted effect of over 60% in size
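TGR 20 nM + NADPH 100 uM (dispensed conc.), cpd preinc 15 min RT; start with NADPH (500 uM addition) then DTNB (15 mM addition). Kinetic TNB absorbance, 405 nm filter. Four-parameter Hill fit across titration.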
FBPA Giardia inh: inhibitors of Giardia lamblia fructose-1,6-bisphosphate aldolase. hit rate 0.71% among 290,000. A8B2U2. AID 2451. purified Giardia FBPA. Potency, µM (doses to about 59.6 µM), for the others: at the top dose activity, negative = inhibition, actives largely listed as inhibitors; also: potency is read from the fitted curve at half-maximal effect; nearly all actives have a fitted effect of over 55% in size
Target sequence (A8B2U2 whole entry, looked up): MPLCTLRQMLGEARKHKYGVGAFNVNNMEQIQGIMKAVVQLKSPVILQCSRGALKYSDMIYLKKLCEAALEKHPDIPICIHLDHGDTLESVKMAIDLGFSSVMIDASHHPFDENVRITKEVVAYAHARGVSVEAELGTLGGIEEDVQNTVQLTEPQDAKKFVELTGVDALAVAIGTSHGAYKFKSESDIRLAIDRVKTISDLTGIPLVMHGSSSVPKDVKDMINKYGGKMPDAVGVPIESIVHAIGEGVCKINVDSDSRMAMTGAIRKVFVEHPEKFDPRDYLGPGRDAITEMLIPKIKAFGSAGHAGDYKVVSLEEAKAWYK
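Giardia FBPA (40 nM reagent) was preincubated 10 min at RT with compound (up to 57.5 uM final), then substrate plus GAPDH/TPI/NAD/arsenate coupling system with diaphorase/resazurin was added; resorufin fluorescence (525/598 nm) was read after 20 min.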
* = called active by the depositor; ? = inconclusive; . = not tested or not shown; + = active, no number. Rows were chosen to be rich in hits. Some 14% of all compounds tested hit in one or more screens of this group. Unless noted, calls follow the shape of the dose curve; as a rule, active = well fitted curve in the direction sought with a large enough effect; inconclusive = small, poorly fitted or top-dose-only effect, or another doubt; inactive = no such curve, though single readings can be large; an effect the other way counts as inactive or inconclusive. % is scaled to controls: 0 for no effect and ±100 for the full control effect.

SMILES	Pf growth 96h	Pf growth 48h	HCMV inh	Sm TGR inh	FBPA Giardia inh
CCc1cccc(CC)c1C(OC(C)=O)c1cccnc1 (centres undefined)	.	.	-12	.	.
O=C(NCc1nc2ccccc2[nH]1)C1=C[C@@H](c2ccccc2)C[C@@H](OCc2ccc(CO)cc2)O1	-16%	?	5	9%	0%
Cc1ccccc1-n1c(CNc2ccccc2)nc2ccccc2c1=O	.	.	-8	.	.
COCCn1c(SCC(=O)Nc2ccc(F)c(Cl)c2)nc2c(oc3ccccc32)c1=O	.	.	-80*	1%	.
COC(=O)c1ccc(C23CC4(C2)[C@H](CN(Cc2cccnc2)[C@@H]4c2ccccc2)C3c2ccccc2)cc1 (some centres undefined)	8.3µM*	7.4µM*	12	?	2%
O=C(c1cnn2c(C(F)(F)F)cc(-c3ccc(F)cc3)nc12)N1CCc2ccccc2C1	?	7%	-72*	2%	-5%
CN(CC(=O)Nc1ccc(F)cc1)C(=O)CN1C(=O)c2ccccc2C1=O	?	6%	-3	-13%	.
CC1(C)CC2CC(C)(CN2C(=O)COC(=O)c2ccccc2C(F)(F)F)C1 (centres undefined)	?	?	+	-8%	.
Nc1ccccc1C=C1Cc2ccccc2C1=O	.	.	5	.	.
CCN(c1cccc(C)c1)S(=O)(=O)c1ccc(-c2ccc(=O)[nH]n2)o1	-3%	4%	?	?	-18%
O=C1CC(c2ccccc2)c2cc(O)ccc2O1 (centres undefined)	10µM*	-14%	-32	22µM*	-4%
COc1ccc(C2CC(C(F)(F)F)n3nc(C(=O)NCc4c(C)nn(C)c4C)c(Cl)c3N2)cc1 (centres undefined)	-2%	?	-86*	-1%	22%
C=CCOc1ccc(C2NC(=S)NC(c3ccccc3)=C2C(C)=O)cc1OC (centres undefined)	-1%	-29%	-14	-16%	4%
Cc1cc(/C=C(\C#N)C(=O)Nc2ccc(Cl)cc2)c(C)n1-c1ccc(N2CCOCC2)c([N+](=O)[O-])c1	7.4µM*	12µM*	-31	-13%	-1%
COc1ccc2c(c1)S(=O)(=O)c1ccccc1N2	30%	14%	-29	5%	-5%
CCc1ccc(-c2cc(C(=O)N3N=C(C(F)F)CC3(O)C(F)F)c3ccccc3n2)cc1 (centres undefined)	?	?	-87*	9%	2%
COc1ccc(CCNC(=O)c2cccc(S(=O)(=O)N3CCc4ccccc4C3)c2)cc1	?	9.3µM*	-3	-1%	.
COc1ccc(-c2nnc(SC(C(=O)c3c[nH]c4ccccc34)c3ccccc3)n2N)cc1OC (centres undefined)	?	8.3µM*	-27	-9%	-11%
O=C1c2ccccc2C(c2nnnn2Cc2ccccc2)N1Cc1cccc(F)c1 (centres undefined)	.	.	-18	.	.
O=c1c2ccccc2nc(-c2ccco2)n1-c1ccccc1	8.3µM*	?	-15	0%	-1%
O=C(Nc1ccc(N2CCOCC2)cc1)c1csc(COCCO)n1	.	.	-5	.	.
CCOC(=O)c1sc(Nc2nc3cc4c(cc3s2)OCO4)cc1C	9.3µM*	8.3µM*	-40	-24%	-11%
CC1(O)C[C@]2(C)N(O)C3CCCC[C@@H]3N2O1 (some centres undefined)	60%	?	7	?	1%
O=[N+]([O-])c1ccc(-[n+]2nc(-c3ccccc3)nn2-c2ccccc2)cc1	17%	?	-10	-23%	-24%
CCC1CCCCN1Cc1c(O)ccc2c(=O)c(-c3ccccc3OC)coc12 (centres undefined)	.	.	0	.	.
SMILES	Pf growth 96h	Pf growth 48h	HCMV inh	Sm TGR inh	FBPA Giardia inh
Cc1ccc(C23CC4CC(CC(NC(=O)NCCN(C)C)(C4)C2)C3)cc1	?	.	-6	-23%	4%
O=C(CN1C(=O)NC(Cc2ccccc2)C1=O)Nc1ccccc1F (centres undefined)	-1%	-10%	-10	2%	.
CC(C)COc1ccc(C(=O)CCN2CCCCC2)cc1	-23%	11%	7	0.35µM*	-1%
O=C1NCCN2CCCC12 (centres undefined)	.	7%	-11	25µM*	-27%
CCN1CCN(Cc2ccc(NC(=O)c3cccc(-c4ccc5nc(NC(=O)C6CC6)sc5n4)c3)cc2C(F)(F)F)CC1	.	.	-99*	.	.
Cc1ccc2c(c1)-n1c(nc3ccccc3c1=O)C(CC(C)C)NC2=O (centres undefined)	.	.	-2	.	.
Cc1cc(C)cc(NC(=O)c2ccc(CNc3c(N4CCCC4)c(=O)c3=O)cc2)c1	0.52µM*	?	0	0%	3%
Cc1oc2c(CN3CCC(C)CC3)c(O)ccc2c(=O)c1-c1ccccc1	4.1µM*	2.9µM*	-4	-6%	3%
N#C/C(=C\c1ccncc1)C(=O)Nc1ccc(C(=O)O)cc1	4%	0%	-99*	0%	-9%
COc1ccc(F)c(CN2CCC(CO)(Cc3cccc(C(F)(F)F)c3)CC2)c1	13%	?	-5	1%	-5%
NC(=O)[C@@H]1CCCN1Cc1nc(-c2ccccc2)no1	?	22%	16	-3%	5%
Cc1cc(NC(=O)CCN2CCCCC2)ccc1Br	2.6µM*	10%	5	-2%	-4%
OC(c1ccccc1)(c1ccccc1)C1CCCN1 (centres undefined)	212%	98%	-5	6%	3%
CCN(CC(=O)N1CCOCC1)S(=O)(=O)c1ccc2ccccc2c1	-44%	-3%	19	7%	5%
CNC(=O)CN1C(=O)COc2ccc(S(=O)(=O)N3CCCCCC3)cc21	12%	10%	-39	-13%	.
COc1ccc(Br)cc1S(=O)(=O)N(CC(=O)N1CCN(C)CC1)c1ccccc1	?	-13%	-20	2%	.
CC(C)c1ccc(/C=N/N2CCN(c3ccccn3)CC2)cc1	17%	44%	-63*	16%	0%
O=C(Nc1cccc(C(=O)O)c1)/C(=C\C=C\c1ccccc1)NC(=O)c1ccccc1	?	1%	-104*	.	10%
CC(=O)c1cccc(NC(=O)c2ccc(-c3ccccc3[N+](=O)[O-])o2)c1	-53%	170%	82	-8%	10µM*
CN1CCN(C(=O)C(C(=O)c2ccc(F)cc2)n2ccccc2=O)CC1 (centres undefined)	2.3µM*	11%	11	3%	5%
CC(=O)c1sc(Nc2nc3cc4c(cc3s2)OCO4)nc1C	?	102%	16	?	-2%
CCC(COC(=O)NC)NC(=O)Oc1ccccc1 (centres undefined)	4.7µM*	57%	-31	4%	-1%

Screens as filed in PubChem.
